Pf growth 48h: inhibits P. falciparum growth in the first generation, 48 h. AID 504832. P. falciparum luciferase growth in erythrocytes, 48 h. Potency, µM (series often up to 28.7 µM), most hits filed as inhibitors. actives 5.9% (n = 310,000)
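Luciferase-expressing parasites in RBCs, 2% Hct / 0.1% parasitemia final; RPMI 1640 + 0.5% Albumax; 37 C, 5% CO2, one generation; luminescence read-out, lower signal = inhibition.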
Cycloheximide cs: counter-screen hit for Shiga toxin inhibitors, cycloheximide; actives 12% (n = 300,000); cell reporter, cycloheximide protein synthesis inhibition counterscreen; AID 2314; max response, %; in the data active means max response mostly above about 13%, no sharp cut-off; inactive means mostly below about 14%; further: read at 38.3 µM for the half of the compounds with a filed dose
Shiga toxin inh: inhibitors of Shiga toxin in Vero cells. Vero cells, Shiga toxin protein synthesis inhibition reporter. inhibition, % at 38.7 µM. actives 9.2% (n = 290,000); in the data active means inhibition mostly above about 28%, no sharp cut-off; inactive means mostly below about 43%
AMA1-RON2 inh: inhibitors of Plasmodium falciparum AMA1-RON2 interaction; AlphaScreen AMA1-biotinylated RON2 peptide binding; Potency, µM (series often up to 58.2 µM), most hits filed as inhibitors; actives 0.2% (n = 360,000); further: nearly all actives have a fitted effect of over 45% in size
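AMA1 (3D7) with his tag at 25 nM final met compounds first, then biotinylated RON2 peptide at 25 nM; detection used donor plus acceptor beads, 10 µg/mL apiece, read by AlphaScreen after 30 min at room temperature.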
Pf growth 96h: inhibits malaria parasite growth, 96 h | P. falciparum luciferase reporter growth, 96 h | Potency, µM (doses to about 28.7 µM), most hits filed as inhibitors | actives 6.9% (n = 320,000) | AID 504834
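Cell-based qHTS: luciferase-tagged P. falciparum in erythrocytes (2% hematocrit, 0.05% parasitemia final) incubated with compounds for 96 hours, 37 C, 5% CO2; luciferase detection reagent then added and luminescence measured.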
HCV inh: inhibitors of hepatitis C virus infection; actives 3.4% (n = 340,000); Huh7.5.1 HCVcc-Cre infection, luciferase reporter, 44 h; Potency, µM (top dose mostly 41.8 µM), most hits filed as inhibitors
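Cells (1,000/well) were plated 4 h before compound, then infected with HCVcc-Cre virus (~0.5 moi). After 44 h further culture, infection was read as luciferase luminescence following a 15 min substrate incubation at room temperature.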
Hits are given with their value; n = inactive; u = inconclusive; x = no result shown; [ ] = remark or other dose. Only some compounds are listed: those with a hit (about 21% of all), similar ones and a draw of the others. Unless noted, the call rests on the fitted dose curve; in most records, active means well fitted curve in the direction sought with a large enough effect; inconclusive means small, poorly fitted or top-dose-only effect, or another doubt; inactive means no such curve, though single readings can be large; an effect the other way counts as inactive or inconclusive.

SMILES	Pf growth 48h	Cycloheximide cs	Shiga toxin inh	AMA1-RON2 inh	Pf growth 96h	HCV inh
CN(C)S(=O)(=O)Oc1ccc(C(=O)Nc2cccc(C(F)(F)F)c2)cc1	u	n	n	n	1.7µM	11µM
CSc1cccc(NC(=O)CCCOc2cc(=O)n(C)c3ccccc23)c1	x	x	x	n	x	x
O=c1ccc(-c2nc3ccccc3n2Cc2ccccc2Cl)c[nH]1	n	n	n	n	u	n
O=C(CSc1nc(-c2ccccc2)ns1)N1CCOCC1	n	39	91	n	n	n
Cc1ccccc1NC(=O)N1CCCC(c2nc(-c3ccc(F)cc3)no2)C1 (configuration not stated)	n	24	110	n	x	u
Cc1noc(C)c1S(=O)(=O)NCc1ccc(CN(C)C)cc1	n	x	x	n	n	n
Cc1c(NC(=O)CSc2ccc3ccccc3n2)c(=O)n(-c2ccccc2)n1C	n	x	x	n	n	n
O=C(NCc1cccc(Cl)c1)c1ccc(S(=O)(=O)N2CCCCC2)cc1	x	x	x	n	x	x
COc1ccccc1N=c1oc2cc(O)ccc2cc1C(=O)NCC1CCCO1 (configuration not stated)	u	17	n	n	u	n
CN(C)S(=O)(=O)c1ccc(NC(=O)CN2C(=O)NC(Cc3ccccc3)C2=O)cc1 (configuration not stated)	u	x	x	n	n	n
c1cc(-c2ccc3c(c2)CCO3)n2cnnc2c1	x	x	x	n	x	x
CC(=O)N1CCc2cc(NC(=O)C3(C)CCN3Cc3ccccc3Cl)ccc21 (configuration not stated)	x	x	x	n	x	x
CCOC(=O)c1[nH]c(C)c(C(=O)Nc2ccccc2C)c1C	n	n	n	n	n	u
COc1ccc(C(=O)c2c(C)c3cc(C)ccc3n2CC(O)CN2CCOCC2)cc1 (configuration not stated)	u	n	n	n	12µM	n
CC(=O)N1c2ccc(S(=O)(=O)N3CCCC(C(=O)N4CCC(C)CC4)C3)cc2CC1C (configuration not stated)	u	n	n	n	u	11.2µM
COc1cccc(/C=C2\C(=O)C(=O)c3ccccc32)c1	x	21	n	n	n	n
O=C(O)C1CCCCC1C(=O)Nc1ccc(F)c(F)c1 (configuration not stated)	n	n	n	n	n	n
O=C(Nc1nnc(-c2ccc(F)cc2)s1)c1ccco1	n	n	n	n	u	n
COCCn1cnc2c(c1=O)c1nc3ccccc3nc1n2/N=C/c1ccc(OC)c(OC)c1	1.7µM	n	n	n	2.6µM	n
COc1ccccc1N1CCN(S(=O)(=O)c2ccc(Cl)s2)CC1	n	16	n	n	n	u
Cc1cc(C)c[n+](C2=C([O-])c3ccccc3C(=O)/C2=N\S(=O)(=O)c2cccs2)c1	1.9µM	n	n	n	u	u
COc1ccc(-c2ccc(C(=O)Nc3ccc(C(C)C)cc3)c3occc23)c(C)c1	x	x	x	n	x	x
CC(C)C(=O)Nc1ccc(N2CCCC2)c(Cl)c1	n	43.7	n	n	n	n
COc1ccc(N2C(=O)C3CCCN3C2c2ccc(Cl)cc2)cc1 (configuration not stated)	x	n	n	n	9.3µM	n
O=C(Nc1cccn(Cc2c(Cl)cccc2Cl)c1=O)c1ccc(Cl)cc1Cl	u	n	n	n	n	11µM
SMILES	Pf growth 48h	Cycloheximide cs	Shiga toxin inh	AMA1-RON2 inh	Pf growth 96h	HCV inh
CC(C)NC[C@@H](O)COc1cccc2ccccc12	9.3µM	x	x	n	u	n
CCOC(=O)c1c(NC(=O)Cn2cnc([N+](=O)[O-])n2)sc2c1CCCC2	n	n	n	n	n	u
Brc1ccccc1-n1nnc(-c2nccs2)n1	n	49	77	n	n	n
COc1ccccc1NC(=O)COc1ccc(C(=O)NCC2CCCO2)cc1OC (configuration not stated)	x	x	x	n	x	n
O=C(Nc1ccc(F)cc1)Nc1nnc(-c2ccco2)s1	n	52.6	112.0	n	n	n
COc1ccc(-c2sc3ccccc3c2-c2ccc(OC)cc2F)cc1	x	x	x	n	x	x
O=C(NC(=S)N1CCCCCC1)c1ccccc1Cl	5.2µM	n	n	n	n	n
CCOc1ncccc1C(=O)OCC(=O)c1cc(OC)c(OC)c(OC)c1	n	n	n	n	n	n
CCC(=O)Nc1ccc2c(c1)nc1n2CCN(CCOC)C1	n	n	n	n	n	n
CCOCCCNC(=S)N1CCCN(c2nc3cc(C)c(C)cc3cc2C#N)CC1	u	n	n	n	n	u
Cc1noc(C)c1NC(=O)N(C)C[C@@H]1Oc2ncc(Br)cc2C(=O)N([C@@H](C)CO)C[C@H]1C	x	x	x	n	x	x
Cc1ccccc1OCC(=O)Nc1nnc(-c2ccco2)s1	n	n	n	n	n	n
CSc1nc(N)nc(SC2C=CCCC2)c1C#N (configuration not stated)	n	26	n	n	n	n
C=CCNC(=O)COC(=O)COc1ccc(Cl)cc1	n	n	n	n	n	n
COc1ccc(CNc2ccc(C)c(C)c2)cc1	n	41	57	n	n	n
COC(CNC(=O)C(=O)Nc1ccc2c(c1)N(S(=O)(=O)c1cccs1)CCC2)OC	u	x	x	n	n	u
Cc1cc(N2CCC(C(=O)N3CCN(c4cccc(C)c4C)CC3)CC2)n2ncnc2n1	2.33µM	n	n	n	x	u
CCOC(=O)c1cc(S(=O)(=O)N2CCN(C3CCCCC3)CC2)cn1C	n	n	n	n	n	n
Cc1ccc(NC(=O)CCC(=O)c2cccs2)c(O)c1	n	65.7	74.3	n	n	n
CCCCCOc1ccc(Br)cc1CSC(=N)N	10.4µM	n	n	n	u	7.94µM
Cc1nnc2c3cnn(-c4ccc(Cl)cc4)c3ncn12	n	27	77	x	n	x
Cc1cc(C)nc(N2CCC(C(=O)NNC(=O)c3ccccc3)CC2)n1	n	n	n	n	n	n
NC(=O)COC(=O)c1cc(=O)[nH]c2ccccc12	n	n	n	n	n	10µM
Cc1ccc(NC(=S)NCCc2ccccc2)c(C)c1	u	17	n	n	n	u
CCCCCCc1cc2cc(C(=O)NCc3ccccc3)c(=N)oc2cc1O	u	n	n	n	n	n
O=C(Nc1ccc(N2CCN(Cc3ccccc3F)CC2)cc1)c1ccccc1[N+](=O)[O-]	n	n	n	n	n	n
COc1ccc(N(CC(=O)Nc2ccccc2F)S(=O)(=O)c2ccc(OC)c(OC)c2)cc1	n	n	x	n	u	u
Brc1ccc(Nc2nc3ccccc3n3nnnc23)cc1	x	65.1	n	x	u	x
